Bioassay records as filed in PubChem BioAssay.
CYP2C19 inh – human CYP2C19 inhibition | P33261 | CYP2C19 Supersomes, luciferin-H EGE luminescence, 30 min | inhibition, % at 5 µM | hit rate 21% among 96,000 | AID 778;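 active = CYP2C19 inhibition above a set limit at 5 µM in the primary screen, cut at about 50% in these data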;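 also: plate controls were negative control wells for no effect and 2.5 mM tranylcypromine positive control for full effect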
CD11b adhes inh – inhibitors of human CD11b/CD18 binding to fibrinogen | P05107+P11215 | K562 CD11b/CD18 adhesion to fibrinogen, ATPlite luminescence; Mn2+ added to activate the integrin | inhibition, % at 10 µM | hit rate 0.54% among 93,000;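 active = primary inhibition of 50% or more at 10 µM, then 40% or more on retest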
CD11b adhes enh – enhancers of human CD11b/CD18 binding to fibrinogen | hit rate 0.07% among 93,000 | P05107+P11215 | K562 CD11b/CD18 adhesion to fibrinogen, ATPlite luminescence | activation, % at 10 µM;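 active = 10 µM primary screen giving 50% or more activity, confirmed by 40% or more on retest at that dose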
CYP2C9 inh – human CYP2C9 inhibition | CYP2C9 Supersomes, luciferin-H conversion, luminescence | inhibition, % at 5 µM | hit rate 20% among 96,000 | AID 777;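 active = blocking of liver enzyme CYP2C9 beyond about 50% at 5 µM, limit read from the data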
Target sequence (P11712 whole entry, looked up): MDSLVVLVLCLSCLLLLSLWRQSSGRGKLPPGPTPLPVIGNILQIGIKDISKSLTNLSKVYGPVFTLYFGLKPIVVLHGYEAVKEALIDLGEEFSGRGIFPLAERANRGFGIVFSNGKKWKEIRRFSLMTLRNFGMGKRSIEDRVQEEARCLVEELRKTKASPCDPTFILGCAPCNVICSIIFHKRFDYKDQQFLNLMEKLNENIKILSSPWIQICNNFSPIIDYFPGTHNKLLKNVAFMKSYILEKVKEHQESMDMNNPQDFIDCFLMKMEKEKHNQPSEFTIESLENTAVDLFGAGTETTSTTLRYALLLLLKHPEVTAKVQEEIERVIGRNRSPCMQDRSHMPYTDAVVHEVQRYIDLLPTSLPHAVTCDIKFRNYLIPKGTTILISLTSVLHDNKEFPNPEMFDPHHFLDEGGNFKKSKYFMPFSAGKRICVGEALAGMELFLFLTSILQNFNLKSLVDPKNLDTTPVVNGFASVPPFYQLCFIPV
CYP2C9 act – activators of human CYP2C9; P11712; recombinant CYP2C9, luciferin-H conversion, luminescence; stronger effect = higher value; factor 1 = untreated enzyme, 0 = blocked; activation factor at 5 µM; hit rate 1.4% among 96,000;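 active = activation factor of 2 or more for CYP2C9 at a 5 µM dose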;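 also: 0 = sulfaphenazole-blocked wells and 1 = vehicle-only wells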
CYP2C19 act – activators of human cytochrome P450 2C19; P33261; activation factor at 5 µM; recombinant CYP2C19, luciferin-H EGE luminescence; stronger effect = higher value; 0 = fully inhibited enzyme, 1 = untreated enzyme; 96,000 tested, under 10 active;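 active = activation factor of at least 2 at 5 µM in the primary screen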;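 also: 0 = wells with 2.5 mM tranylcypromine and 1 = vehicle-only wells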
* marks the source's active call; other numbers are inactive results; · = no result given. The list is not random: actives were taken first. Their share in the collection is about 28%.

SMILES	CYP2C19 inh	CD11b adhes inh	CD11b adhes enh	CYP2C9 inh	CYP2C9 act	CYP2C19 act
CCN1C(=O)c2ccccc2S(=O)(=O)c2ccc(C(=O)NCc3cccnc3)cc21	58*	-4	-2	98*	0	0.4
CCCn1c(SCC(=O)NC2CCCCC2C)n[nH]c1=O (stereo unspecified)	-24	20	-1	-19	1.2	1.2
Cc1ccccc1-n1cnc2cc(NCc3cccs3)ccc21	54*	·	·	27	0.7	0.5
O=C(CN1C(=O)COc2ccccc21)NCc1ccc(C(=O)O)cc1	-9	10	1	-1	1	1.1
O=C(NCCCn1ccnc1)NC(C(F)(F)F)C(F)(F)F	80*	-2	3	68*	0.3	0.2
COc1ccc(S(=O)(=O)Nc2ccccc2C(=O)NC(C)C)cc1OC	81*	-9	0	-54	1.5	0.2
COc1ccc(N2CCN(C(=O)C(Cc3ccccc3)n3cccc3)CC2)cc1 (stereo unspecified)	93*	4	3	76*	0.2	0.1
COC(=O)NCc1ccc2c(c1)OCO2	-2	7	3	-15	1.2	1
COc1ccc(CCNC(=O)c2ccc(CNS(=O)(=O)c3ccc(C(C)(C)C)cc3)cc2)cc1OC	·	10	26	·	·	·
Cn1nc([N+](=O)[O-])nc1Sc1nnc(-c2ccccc2)o1	19	14	-1	52*	0.5	0.8
CCCCOC(=O)Cn1c(=O)n(CC(=O)OCCCC)c2ccccc21	44	7	3	50*	0.5	0.6
O=C(OCc1nnc(-c2ccccc2)o1)C1=COCCO1	51*	-30	-2	-1	1	0.5
CCC(C)NC(=O)c1cc(OC)c(OC)c(OC)c1 (stereo unspecified)	2	-2	-7	4	1	1
Cc1cc(C)c(NC(=O)CSc2nc(COc3ccccc3)nc3ccccc23)c(C)c1	46	27	-1	85*	0.1	0.5
O=c1[nH]c2ccccc2c(=O)n1Cc1ccccc1	37	7	-3	-4	1	0.6
O=S(=O)(C(=CNc1ccccc1)S(=O)(=O)c1ccccc1)c1ccccc1	·	10	-3	·	·	·
CCOC(=O)C1=C(CSc2nc(C)ccc2C#N)OC(N)=C(C#N)C1c1cccc(OC)c1OC (stereo unspecified)	97*	-6	-4	97*	0	0
Cc1sc2nc(C)n(/N=C/c3ccc(O)cc3)c(=O)c2c1C	0	6	-2	7	0.9	1
CC(=C1C(=O)c2ccccc2C1=O)N1CCc2ccccc2C1	81*	-24	0	63*	0.4	0.2
CCn1cc(CNC(=O)c2cc(-c3cc(OC)ccc3OC)nc3ccccc23)c(C)n1	·	-8	-6	·	·	·
CN(CC(=O)NC1CCCCC1)S(=O)(=O)c1ccc(Cl)cc1	6	11	2	4	1	0.9
CC(=O)Nc1ccc(-c2nn[nH]n2)cc1Cl	4	-30	3	13	0.9	1
COc1ccc(-c2cc(-c3ccccc3O)[nH]n2)cc1	27	11	-2	47	0.5	0.7
Cc1nc(-c2ccccc2)sc1C(=O)CSc1ccc(F)cc1	64*	21	2	86*	0.1	0.4
CC1(C)C(=O)OC(c2ccco2)C(C)(C)C1=O (stereo unspecified)	34	-3	3	-2	1	0.7
SMILES	CYP2C19 inh	CD11b adhes inh	CD11b adhes enh	CYP2C9 inh	CYP2C9 act	CYP2C19 act
COc1ccc(/C=N/n2cncn2)cc1COc1ccc(NC(C)=O)cc1	61*	14	-1	69*	0.3	0.4
O=C(Nc1nccs1)c1cc2c(s1)-c1ccccc1OC2	17	3	30	10	0.9	0.8
CCOc1ccc(OCCOCCn2ccnc2)cc1	98*	4	-1	42	0.6	0
CCOC(=O)c1nnn(CC(=O)Nc2ccccc2OC)c1C(=O)OCC	55*	-46	-3	44	0.6	0.5
O=C(OCc1nnc(-c2ccccc2)o1)c1ccc2c(c1)OCCO2	39	·	·	58*	0.4	0.6
CCCCNC(=O)c1ccc2c(c1)N(CC)C(=O)c1ccccc1S2(=O)=O	46	-1	-3	90*	0.1	0.5
CCN(CC)S(=O)(=O)c1cccc(NC(=O)COC(=O)c2cc(C)oc2C)c1	64*	21	-1	96*	0	0.4
Cc1[nH]c2c(C)cccc2c1CCNC(=O)c1ccc2c(c1[N+](=O)[O-])C(=O)c1ccccc1C2=O	61*	·	·	77*	0.2	0.4
COc1ccc(NC(=S)NCCc2c[nH]c3ccc(OC)cc23)c(OC)c1	71*	·	·	62*	0.4	0.3
COc1ccc(S(=O)(=O)N(C)CC(=O)Nc2ccccc2C(F)(F)F)cc1	81*	11	-1	-93	1.9	0.2
Cc1nn(C(C)C(=O)Nc2ccc(Cl)cn2)c(C)c1[N+](=O)[O-] (stereo unspecified)	74*	-3	16	22	0.8	0.3
Cc1cc(C)c(NC(=O)CSc2nnc(Cc3cccn3C)n2-c2ccc(F)cc2)c(C)c1	-3	17	2	18	0.8	1
Cc1cc(C)n2ncc(C(=O)NCc3ccc(Cl)cc3)c2n1	75*	16	-1	44	0.6	0.2
O=C(c1cnn2c(C(F)F)cc(C3CC3)nc12)N1CCc2ccccc2C1	74*	5	3	-71	1.7	0.3
Cc1cccc(C)c1OCC(O)CNC(C)(C)C (stereo unspecified)	-5	·	·	-15	1.1	1
Cc1ccc(S(=O)(=O)ON2C(=O)c3ccccc3C2=O)c(C)c1	·	-2	-2	·	·	·
COC(=O)c1ccccc1NC(=O)COC(=O)CSCC(=O)N1CCOCC1	7	4	-3	-3	1	0.9
O=C(NCCCc1ccccc1)c1ccncc1	98*	-15	0	93*	0.1	0
Cc1ccc(C)c(C(=O)CSc2nnnn2-c2cccnc2)c1	36	-22	5	24	0.8	0.6
CN1C(=O)CSc2ccc(NC(=O)NCCC3=CCCCC3)cc21	25	-12	2	28	0.7	0.8
C=CCSc1nc2ccccc2n1C(=O)/C=C/c1ccc(OC)c(OC)c1	28	·	·	34	0.7	0.7
COC(=O)c1cc2c(s1)-c1ccccc1OC2	65*	-5	2	6	0.9	0.4
